High-throughput results (PubChem BioAssay)
A selection: hits, their analogues and other compounds. The true share with any hit is near 3.4%.
LGR2 antag = Drosophila LGR2 receptor signaling inhibition; HEK293 LGR2, CRE-luciferase, bursicon-stimulated, 4 h; inhibition, % at 9.99 µM; 0.35% of 380,000 active;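 active means drop in luminescence signal, shown as inhibition above about 50% in the replicate tests, limit read from the data, passing the limit was not always enough; inconclusive means probably only some replicates passing the limit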;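 further: agonist challenge used bursicon conditioned medium at about half maximal strength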
Ecoli rRNA inh = inhibitors of bacterial rRNA selective over humanized ribosomes; E. coli WT GFP vs humanized-ribosome RFP mutants, fluorescence, 24 h; stronger effect = lower value; DMSO median 0, no signal -100; AID 720706; GFP signal change (wild-type ribosome), % (concentration not given with the values); 1.6% of 350,000 active;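 active means significant combined selectivity score with lowered wild-type GFP, culture density cut under 30%, mutant RFP and density less affected; inactive means any of these conditions unmet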
PAX8 inh HTS = lowers PAX8-driven luciferase in RMG-I cells | AID 652154 | inhibition, % at 12.6 µM | 1.2% of 360,000 active | RMG-I TPO-luciferase reporter, SteadyGlo, 24 h;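 active means mean replicate inhibition at least 60% with every replicate also reaching 60%; inconclusive means only one of the two criteria is met; inactive means mean below 60% and not all replicates reaching 60%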;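 further: luciferase light reporting Pax8 driven TPO promoter activity; plate controls were median of neutral control wells for no effect and mitoxantrone controls for full effect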
SIRT5 block = blocks human SIRT5 desuccinylation of peptide | Q9NXA8 | 1.1% of 330,000 active | inhibition, % at 15 µM | Purified SirT5, succinyl-peptide AMC, trypsin-coupled fluorescence; in the data active means inhibition above about 15%; inconclusive means no clear call, values can overlap the other calls
Target sequence (Q9NXA8 whole entry, looked up): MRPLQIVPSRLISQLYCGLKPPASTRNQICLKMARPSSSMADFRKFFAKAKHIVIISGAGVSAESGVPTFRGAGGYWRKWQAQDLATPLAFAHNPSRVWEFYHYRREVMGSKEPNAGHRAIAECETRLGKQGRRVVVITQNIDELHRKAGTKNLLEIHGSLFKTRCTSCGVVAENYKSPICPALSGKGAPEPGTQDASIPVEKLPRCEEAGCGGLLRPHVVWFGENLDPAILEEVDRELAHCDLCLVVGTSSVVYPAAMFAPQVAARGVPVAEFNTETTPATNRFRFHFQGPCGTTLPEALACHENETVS
EWS-Fli block = EWS/Fli transcriptional activity inhibition | AID 651661 | 0.67% of 350,000 active | inhibition, % at 12.6 µM | A673 NR0B1-luciferase reporter, viability-normalised;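 active means mean inhibition of at least 50% after viability correction, with every replicate also passing that limit; inconclusive means mean reaches 50% but only one of two replicates passes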;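 further: firefly luciferase signal divided by Alamar Blue viability fluorescence both relative to DMSO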
PGC1a acetyl inh = PGC1a acetylation modulation, inhibitor mode; U2OS PGC1a acetylation, AlphaScreen anti-acetyl-lysine; with virally co-expressed GCN5 acetyltransferase; inhibition, % at 15.6 µM; 0.17% of 350,000 active; AID 651687;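 active means every replicate shows inhibition of at least 40%; inconclusive means mean inhibition at least 40% but some replicate below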;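 further: 0% = neutral control wells and 100% = positive control wells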
Starred values were filed as active, the others as inactive; ? = inconclusive; . = no result given; ! = not active in a repeat.

SMILES	LGR2 antag	Ecoli rRNA inh	PAX8 inh HTS	SIRT5 block	EWS-Fli block	PGC1a acetyl inh
C[C@@H]1CN([C@@H](C)CO)C(=O)c2cc(NS(=O)(=O)c3ccc(F)cc3)ccc2O[C@@H](C)CCCCO[C@H]1CN(C)C	1	0	-18	-4	-4	1
COc1ccc(NC(=O)N2CC(=O)N3[C@H](CO)[C@H](c4ccc(-c5ccc(C)cc5)cc4)[C@@H]3C2)cc1	-5	-1	-3	-1	-11	-7
C[C@@H]1CCCCO[C@@H](CN(C)Cc2ccc(C(=O)O)cc2)[C@@H](C)CN([C@H](C)CO)C(=O)c2cc(NS(=O)(=O)c3ccc(Cl)cc3)ccc2O1	4	3	-5	7	0	3
COCC(=O)N1CC2(CCN(Cc3ccccc3)CC2)c2c(n(C)c3cc(OC)ccc23)[C@H]1CO	11	1	.	.	-7	10
Cc1ccc(S(=O)(=O)N(C)c2cc(S(=O)(=O)Nc3ccncc3)c(C)cc2C)cc1	6	.	-10	.	.	.
Cc1ccc(NC(=O)c2cc3ccccc3oc2=N)cc1	89*	-3	-5	-2	69*	.
Cc1ccc[n+](CC(=O)Nc2cc(C(F)(F)F)ccc2Cl)c1	4	.	.	.	.	-5
CSc1ccc(N=Nc2c(C)[nH]n(C)c2=O)cc1	-63	-24*	10	0	-41	2
CN(C(=O)CCc1nnc(CCCCc2ccccc2)o1)C1CC(C)(C)NC(C)(C)C1	-5	5	-5	27*	0	.
CCOC(=O)Cc1csc(SCC(=O)Nc2cc(Cl)ccc2Oc2ccccc2)n1	-2	.	.	.	.	22
CC1(C(=O)NS(=O)(=O)c2ccccc2Cl)CCN1C(=O)C1(c2ccc(Cl)cc2)CCC1 (stereo not drawn)	9	-17*	12	.	5	12
CCC1(O)C(=O)OCc2c1cc1n(c2=O)Cc2cc3c(N)cccc3nc2-1 (stereo not drawn)	98*	3	110*	.	55*	-2
CCCNC(=O)c1cc2c(c(-c3cccc(-c4ccncc4)c3)n1)[C@@H](CCO)N(S(=O)(=O)CC)C2	-9	-2	-8	-2	8	1
CCOC(=O)c1c(C)[nH]c(C(=O)OCC(=O)Nc2sccc2C(N)=O)c1C	71*	-5	30	0	-30	.
COc1ccc(C[C@@H]2CCn3nncc3COC[C@H](c3ccccc3)NC2=O)cc1	.	-4	.	.	.	.
COc1ccc(NC(=O)CCN(c2ccc(OC)cc2)S(=O)(=O)c2ccc(C)c(C)c2)cc1	6	-27*	8	1	-8	.
O=C(C[C@H]1CC[C@H]2[C@@H](COC[C@@H](O)CN2Cc2ccncc2)O1)NCc1ccncc1	-7	-2	-8	3	-2	-8
CO[C@@H]1CN(C)C(=O)c2cc(NC(=O)NC(C)C)ccc2OC[C@@H](C)N(Cc2ccccn2)C[C@@H]1C	-7	2	3	-3	-4	2
COc1cccc(C2c3cc4c(cc3OC(N3CCCC3)C2C)OCO4)c1O (stereo not drawn)	3	-20*	15	.	13	6
CCc1ccc([C@@H]2CC=C(C(=O)O)CN2S(=O)(=O)c2ccc(C)cc2)cc1	-1	-23*	-1	.	-4	3
CCCC#Cc1ccc2c(c1)O[C@H](CN(C)Cc1ccccc1)[C@@H](C)CN([C@H](C)CO)S2(=O)=O	3	-2	80*	20*	21	7
CC(=O)Nc1ccc(S(=O)(=O)N2CCN(C(=O)C(=O)c3cccc(C(F)(F)F)c3)CC2)cc1	-8	-13*	-20	.	-1	.
C/C=C/c1ccc2c(c1)O[C@@H](CN(C)C(=O)C1CC1)[C@@H](C)CN([C@@H](C)CO)S2(=O)=O	-10	-1	.	.	-6	-13
CCOc1ccc(C(=O)Nc2cccc(-c3nc4ccccc4[nH]3)c2C)cc1[N+](=O)[O-]	-16	-13	13	2	83*	3
C[C@H](CO)N1C[C@H](C)[C@H](CN(C)S(=O)(=O)c2ccc(Cl)cc2)Oc2ccc(NC(=O)Nc3ccc(F)cc3)cc2CC1=O	9	2	74*	-4	31	7
SMILES	LGR2 antag	Ecoli rRNA inh	PAX8 inh HTS	SIRT5 block	EWS-Fli block	PGC1a acetyl inh
C[C@@H]1CN([C@H](C)CO)C(=O)c2cc(NC(=O)Nc3ccc(F)cc3)ccc2O[C@@H](C)CCCCO[C@H]1CN(C)S(=O)(=O)c1cccs1	7	16	68*!	4	31	-7
O=C(C[C@H]1CC[C@H]2[C@@H](COC[C@@H](O)CN2C(=O)c2ccncc2)O1)Nc1ccc(-c2ccccc2)cc1	-9	-4	-5	27*	-14	-2
O=C(N/N=C/c1cn(-c2ccccc2)nc1-c1cccnc1)c1ccc(F)cc1	14	-25*	-11	-2	-14	-2
C[C@@H]1CCCCO[C@@H](CN(C)Cc2ccc(C(F)(F)F)cc2)[C@@H](C)CN([C@H](C)CO)C(=O)c2cc(NC(=O)Cc3ccccc3)ccc2O1	14	2	7	.	-12	8
CCOC(=O)C(=Cc1ccc(N(C)C)cc1)C(=O)c1ccccc1	4	-17	-10	-2	-19	.
O=C(CN1CCOCC1)NCC[C@H]1CC[C@@H](NC(=O)Cc2ccccn2)[C@@H](CO)O1	2	-1	4	-3	2	1
C[C@H](CO)N1C[C@H](C)[C@H](CN(C)Cc2ccc(C(F)(F)F)cc2)OCCCC[C@H](C)Oc2ccc(NC(=O)Nc3ccccc3)cc2C1=O	3	-2	85*	.	15	-7
CCCN(C)C[C@H]1OCCCC[C@@H](C)Oc2ccc(NS(=O)(=O)c3ccccc3)cc2C(=O)N([C@@H](C)CO)C[C@H]1C	1	3	28	6	-2	-10
Cc1cccc(-c2ccc([C@@H]3[C@@H](CO)N4CCCCN(S(=O)(=O)c5cn(C)cn5)C[C@@H]34)cc2)c1	-4	-14	3	-4	.	7
COc1cccc(-c2ccc3c(c2)[C@@H]2[C@@H](CCN2S(=O)(=O)c2cccc(OC)c2)[C@H](CO)N3)c1	0	-2	73*	7	0	-14
CC(C)(C)[C@H](N)C(=O)N[C@H]1CCC2C3CC=C4C[C@@H](O)CC[C@]4(C)C3CC[C@@]21C (stereo partly drawn)	65*	-40	95*	0	56*	10
CC(=O)Nc1ccc2c(c1)CC(=O)N(C)C[C@H](C)[C@H](CN(C)C(=O)OC(C)(C)C)O2	.	0	.	.	.	.
COC(=O)c1sc(N2C(=O)C(=O)/C(=C(/O)c3ccccc3)C2c2ccco2)nc1C (stereo not drawn)	1	-34*	5	5	4	.
